# Reference: PubChem BioAssay (NCI)
# About 83,000 compounds went through this panel and 20% of them were active in at least one assay; those are over-represented in the sample as a whole.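 Each cell line was grown in a 96-well plate and treated with one concentration of compound for 48 hours. Values below 10 were considered active.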 Unmarked numbers belong to inactive results. Calls of active or inactive are those of the source.
# Tested on: MOLT-4 leukemia
# Assay: NCI-60 one-dose screen, 48 h (100 = growth as untreated, 0 = no growth, -100 = all killed)
# Settings: 10 µM unless noted
row,Compound,growth
1,C=CC(=O)N1CCC(Oc2cc3c(Nc4ccc(Cl)c(Cl)c4F)ncnc3cc2OC)CC1,-10.5% (active)
2,FC(F)(F)c1ccc(CNc2ccc(Cc3c[nH]c4ncc(Cl)cc34)cn2)cn1,7.19% (active)
3,O=S1(=O)OC(c2cc(Cl)c(O)c(Br)c2)(c2cc(Cl)c(O)c(Br)c2)c2ccccc21,92.4%
4,CC(C)(C)OC(=O)N1CCC(O)[C@@H](O[Si](c2ccccc2)(c2ccccc2)C(C)(C)C)[C@H]1/C=C/c1ccccc1 (stereo partly drawn),28%
5,Cc1cn(-c2cc(NC(=O)c3ccc(C)c(Nc4nccc(-c5cccnc5)n4)c3)cc(C(F)(F)F)c2)cn1,42.9%
6,Cc1cnc(Nc2ccc(OCCN3CCCC3)cc2)nc1Nc1cccc(S(=O)(=O)NC(C)(C)C)c1,1.26% (active)
7,Cc1cccc(C)c1N1C(c2ccccc2)=NNC12C=CC(=O)c1c(O)cccc12 (stereo not drawn),76.9%
8,C=CC(=O)Nc1cccc(Nc2nc(Nc3ccc(N4CCN(C(C)=O)CC4)cc3OC)ncc2C(F)(F)F)c1,12.6%
9,COc1ccc(/C(C)=C(\c2ccc(Cl)cc2)c2ccc(OCCN3CCCCCC3)cc2)cc1,40.2%
10,Cc1cc(C(=O)Nc2cc(Oc3ccc4nc(NC(=O)C5CC5)cn4n3)ccc2C)n(C)n1,32.6%
11,CO[C@H](C(=O)N[C@@H](CCCCNC(=O)OCc1ccccc1)C(=O)OC(C)(C)C)[C@@H]1Cc2cc3cc(OC4CC(OC5CC(O)C(O)C(C)O5)C(O)C(C)O4)c(C)c(O)c3c(O)c2C(=O)[C@H]1OC1CC(OC2CC(OC3CC(C)(O)C(O)C(C)O3)C(O)C(C)O2)C(O)C(C)O1 (stereo partly drawn),-12.6% (active)
12,CCN(CCCOc1ccc2c(Nc3cc(CC(=O)Nc4cccc(F)c4)[nH]n3)ncnc2c1)CCOP(=O)(O)O,46.5%
13,CC/C=C\C[C@H]1C/C=C2/C(=O)C=C[C@@H]2C/C=C\CCCC(=O)O1,-4.8% (active)
14,Cc1cn(-c2cc(NC(=O)c3ccc(C)c(Nc4nccc(-c5cnccn5)n4)c3)cc(C(F)(F)F)c2)cn1,52.6%
15,COc1cc2ncnc3c2cc1OCCCCCN(C)Cc1ccc(Br)cc1N3,22.1%
16,C[C@@]1(C(=O)Nc2ccc(F)nc2)CCCN1c1nc(Nc2cc(C3CC3)[nH]n2)c2cccn2n1,30.3%
17,C[C@]12O[C@H](C[C@]1(O)CO)n1c3ccccc3c3c4c(c5c6ccccc6n2c5c31)CNC4=O,-18% (active)
18,CCN1CCN(CCCN(C[C@H]2Cc3ccccc3CN2)[C@H]2CCCc3cccnc32)CC1,69.8%
19,COCc1c(-c2ccc(NC(=O)Nc3cc(C(F)(F)F)ccc3F)c(F)c2)c2c(N)ncnn2c1CN1CCOCC1,-5.86% (active)

row,Compound,growth
1,COc1cc2cc(NCc3ccc(F)cc3)nc(C)c2cc1OC,35.2%
2,CC(=O)C1=C(C)NC(SCc2nnc(-c3ccc(C)cc3)o2)=NC1c1ccc(F)cc1 (stereo not drawn),94.1%
3,N#CC[C@H](C1CCCC1)n1cc(-c2ncnc3[nH]ccc23)cn1,56.1%
4,Cc1ccc(-[n+]2c3cc(N)c(C)cc3nc3cc(C)c(Nc4ccccc4)cc32)cc1,-2.02% (active)
5,COc1cc2cc(NCc3ccc(Cl)cc3)nc(C)c2cc1OC,27.6%
6,CC(=O)c1cnc2ccc(-c3cc(Cl)c(O)c(Cl)c3)nc2c1NC1CCC(CN(C)C)CC1 (stereo not drawn),-36.4% [2.5 µM] (active)
7,CCN(CC)c1cc2oc3cc(N)cc(=N)c-3nc2cc1C,29.1%
8,CO[C@H]1C[C@@H]2CC[C@@H](C)[C@@](O)(O2)C(=O)C(=O)N2CCCC[C@H]2C(=O)O[C@H]([C@H](C)C[C@@H]2CC[C@@H](O)[C@H](OC)C2)CC(=O)[C@H](C)/C=C(\C)[C@@H](O)[C@@H](OC)C(=O)[C@H](C)C[C@H](C)\C=C/C=C/C=C/1C,6.08% (active)
9,COc1cccc(NC(=O)Nc2ccc(Nc3ncnc4sc5c(c34)CCN(C(=O)CCl)C5)cc2)c1,92.8%
10,CCN(CC)CCNC(=O)c1c(C)[nH]c(/C=C2\C(=O)Nc3ccc(F)cc32)c1C,17%
11,CO[C@@H](C)Cn1c(=O)n(C)c2cnc3ccc(-c4cncc(C(C)(C)O)c4)cc3c21,-8.71% (active)
12,Cc1c(N)ccc(-c2ccc(N)c(C)c2S(=O)(=O)O)c1S(=O)(=O)O,102%
13,CNC(=O)c1cc(Oc2ccc(NC(=O)Nc3ccc(Cl)c(C(F)(F)F)c3)c(F)c2)ccn1,-7.86% (active)
14,COCCOc1cnc2ccn([C@H](C)c3nnc4c(F)cc(-c5cnn(C)c5)cn34)c(=O)c2c1,78.7%
15,N#Cc1c(-c2ccc(Cl)cc2)csc1NC(=O)Nc1cccc(C(F)(F)F)c1,7.5% (active)
16,CC(=O)C1CC(C)CCC1C(C)C (stereo not drawn),83.1%
17,O=C(COc1cccc(/C=C2\Cc3ccc(Cl)cc3C2=O)c1)Nc1nccs1,37.3%
18,O=C(Cn1ccnc1)Nc1ccc(-c2nc3ccccc3s2)cc1,68.1%
19,CN1CCC(CNc2ccc3ncc(-c4cccc(OC(F)(F)F)c4)n3n2)CC1,-5.02% (active)
